About 83,000 compounds went through this panel and 20% of them were active in at least one assay; those are over-represented in the sample as a whole.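 Note: values are percent growth. 100 is the growth of untreated cells, values between 100 and 0 indicate rising inhibition; between -100 and 0 indicates cell death.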 A number with no mark means an inactive call. Active and inactive are the calls of the source. The calls were made as follows: active = growth percent below 10; inactive = the rest.
Tests used:
Assay in all cases: NCI-60 one-dose screen, 48 h (100 = growth as untreated, 0 = no growth, -100 = all killed)
Conditions in all cases: 10 µM unless noted
[1] = system: DU-145 prostate
[2] = system: K-562 leukemia
[3] = system: MALME-3M melanoma
[4] = system: MDA-MB-231 breast
[5] = system: RXF 393 renal
[6] = system: SF-268 CNS
[7] = system: SF-295 CNS
[8] = system: SF-539 CNS
[9] = system: UACC-257 melanoma
[10] = system: M14 melanoma
[11] = system: HCT-15 colon
[12] = system: HT29 colon
[13] = system: SNB-75 CNS
[14] = system: SNB-19 CNS
[15] = system: U251 CNS
[16] = system: PC-3 prostate
[17] = system: SK-MEL-5 melanoma
[18] = system: UACC-62 melanoma
[19] = system: LOX IMVI melanoma
[20] = system: SK-MEL-28 melanoma

Row | SMILES | growth [1] | growth [2] | growth [3] | growth [4] | growth [5] | growth [6] | growth [7] | growth [8] | growth [9] | growth [10] | growth [11] | growth [12] | growth [13] | growth [14] | growth [15] | growth [16] | growth [17] | growth [18] | growth [19] | growth [20]
1 | C=C1C(=O)O[C@H]2[C@H]1CC/C(COC(=O)CSCC(=O)OC/C1=C/CC[C@@]3(C)O[C@H]3[C@H]3OC(=O)C(=C)[C@@H]3CC1)=C\CC[C@@]1(C)O[C@@H]21 | 50.3% | 9.77% (active) | -10.3% (active) | -16.8% (active) | -86.3% (active) | 57.8% | 88.1% | 19.3% | 9.23% (active) | 1.21% (active) | 5.12% (active) | -26% (active) | 81.8% | 69.1% | 34.3% | 46.9% | 63.2% | 42.4% | -25.2% (active) | -3.76% (active)
2 | N#Cc1c(Nc2cccc(Cl)c2)sc(C(=O)c2cc3cc(Cl)ccc3o2)c1N | 30.6% | 51.9% | 101% | 75.6% | 105% | 67.7% | 123% | 84% | 102% | 105% | 72.6% | 80.5% | 101% | 97.5% | 62.6% | 62.8% | 73.4% | 78.6% | 85.9% | 94.3%
3 | O=c1ccn(Cc2cn(-c3c4ccccc4nc4ccccc34)nn2)c(=O)[nH]1 | 74.6% | 33.1% | 98.6% | 89.4% | 98.2% | 99.6% | 106% | 101% | 85.6% | 98.4% | 91.6% | 104% | 102% | 94.1% | 89.5% | 97.5% | 91.3% | 91.4% | 74.2% | 102%
4 | COc1cccc(-c2nc(-c3ccc(NC(=O)c4ccccc4)cc3)[nH]c2-c2ccnc(Br)c2)c1 | 62.2% | 2.4% (active) | 28.7% | 34.2% | -44.3% (active) | 51.4% | -62.5% (active) | -5.94% (active) | 49.4% | 29.6% | -0.905% (active) | 10.2% | 10.7% | 33.6% | 30.7% | 17.6% | -79.6% (active) | 16.4% | -55.8% (active) | 37%
5 | COc1ccc(-c2nc(NN)c3c(C)nn(-c4ccc(F)cc4)c3n2)cc1 | 37.9% | 17.8% | 61.5% | 53.1% | 51% | 46.3% | 27.8% | 36.2% | 45.3% | 26.4% | 31.2% | 7.11% (active) | 23.3% | 35.1% | 27.1% | 42.3% | 40.7% | 36.2% | 41.9% | 61.4%
6 | COc1cc(/C=C/c2ccccc2)cc(OC)c1 | 94.3% | 93% | 105% | 91% | 118% | 92.7% | 95.7% | 93.1% | 103% | 101% | 91% | 90.4% | 93.1% | 98.7% | 84.1% | 94.6% | 96.5% | 83.4% | 84.8% | 111%
7 | Nc1ccc(Sc2ccc([N+](=O)[O-])c3nonc23)cc1 | 97.3% | 26.7% | 57% | 92.4% | 104% | 98% | 96.9% | 91.9% | 86.9% | 88.7% | 58.2% | 70.8% | 90.7% | 95.6% | 90.9% | 87.1% | 88.1% | 84.5% | 80.3% | 102%
8 | O=C(/C=C/c1sc(Cl)nc1Cl)c1ccccc1 | 99.1% | 10.8% | 95.7% | 98.7% | 99.7% | 104% | 102% | 72.3% | 94.9% | 79.8% | 30.4% | 88.6% | 86.5% | 96% | 69.9% | 84.8% | 102% | 93.5% | 3.61% (active) | 95.4%
9 | O=c1ccc(N=Nc2ccc([N+](=O)[O-])cc2)ccc1O | 38.4% | 13.7% | 22.9% | 13.9% | 46% | 23.2% | 12.6% | 16.7% | 21.9% | 44.6% | 13.2% | 25.9% | 30.7% | 19% | 17.4% | 34.2% | 9.1% (active) | 15.2% | 3.95% (active) | 41.1%
10 | O=c1c2cc(F)ccc2sc2c(N3CCNCC3)nc3ccc(F)cc3c12 | -84.7% (active) | -37.8% (active) | 82.6% | -76.4% (active) | 50.9% | 48.3% | 77.8% | -89.4% (active) | 96.3% | -62% (active) | -66.4% (active) | -41.2% (active) | 53.9% | 57% | -56.2% (active) | 32% | 81.5% | 0.994% (active) | -98.5% (active) | 27.9%
11 | CCCCn1c(=O)c(-c2cc(-c3ccc(Cl)cc3)nc(-c3ccc(Cl)cc3)c2)cc2cc(Cl)ccc21 | 112% | 102% | 104% | 84.6% | 118% | 98.4% | 103% | 103% | 96.1% | 101% | 97.8% | 101% | 95.4% | 96% | 105% | 98.4% | 107% | 88.5% | 99.9% | 104%
12 | O=c1c2cc(F)cc(Cl)c2sc2c(NCCCNCCO)nc3ccccc3c12 | 77% | 18.7% | 99.8% | 48.8% | 80.3% | 67.1% | 104% | 88.5% | 109% | 62.3% | 77.3% | 3.35% (active) | 74.6% | 88.1% | 75.8% | 82.7% | 98.9% | 99.9% | 66% | 108%
13 | C/C(=C\C(=O)c1ccc(Cl)cc1)c1ccc(Cl)cc1 | 113% | 106% | 97.5% | 89.8% | 106% | 96.4% | 109% | 104% | 98.4% | 104% | 44.6% | 109% | 92.8% | 99.9% | 100% | 87.8% | 94.1% | 92.8% | 100% | 111%
14 | COc1ccc2c(c1)nc(NNC(=O)c1cnccn1)c1cccn12 | 31.1% | 13.9% | 46.3% | 30.4% | 48% | 30.4% | 13.6% | 23.5% | 25.7% | 8.27% (active) | 21.5% | 27.2% | 70.5% | 31.3% | 27.3% | 39.4% | 26.4% | 11.5% | 9.17% (active) | 25.1%
15 | BrCCCc1n(Cc2ccc3ccccc3c2)c2ccccc2[n+]1Cc1ccc2ccccc2c1 | -62.4% (active) | -13% (active) | -73.2% (active) | -60.8% (active) | -77.6% (active) | -75.4% (active) | -91.1% (active) | -74.9% (active) | -55.7% (active) |  | -60.6% (active) | -50.8% (active) | -71.5% (active) | -33.3% (active) | -91.9% (active) | -69.1% (active) | -95.3% (active) | -76.2% (active) | -93.8% (active) | -75.8% (active)
16 | Cc1nn(-c2ccccc2)c(-n2ccnc2)c1/C=N/Nc1nc(-c2ccc(F)cc2)cs1 | 87.5% | 38.8% | 83.2% | 79.6% | 88.5% | 76.9% | 77.3% | 87.6% | 75.6% |  | 76.8% | 81.2% | 73.7% | 87.1% | 74.4% | 65.5% | 31.4% | 74.9% | 83.7% | 97.6%

— PubChem BioAssay (NCI)
